Laboratory results published in PubChem BioAssay.
Activity calls are given as the source filed them.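 Rule for the calls, unless noted: active = mean inhibition over 43.08%, the solvent-only control mean plus 3 SD; inactive = the rest.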

Columns and labels:
[1] = target: Nuclear receptor coactivator 3 (Homo sapiens) (UniProt Q9Y6Q9); test: SRC3 coactivator transcriptional activity inhibitors, confirmation, cell-based, luminescence, quadruplicate (AID 588792); details: HEK293 GAL4-SRC3 luciferase reporter, at 3.6 µM, stronger effect = higher value;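 note: 0% = DMSO treated cells and 100% = gossypol at 36 µM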
[2] = tested on: transactivating tegument protein VP16 (Human herpesvirus 1), Gal4-VP16 luciferase reporter; test: VP16 transactivation inhibitors, counter-screen for SRC3 inhibitor project, cell-based, luminescence, high throughput (AID 588794; in the data active = inhibition above about 30%); details: mammalian cells, VP16-driven luciferase reporter luminescence; at 3.6 µM; stronger effect = higher value
[3] = target: Nuclear receptor coactivator 1 (Homo sapiens) (UniProt Q15788); test: SRC1 coactivator transcriptional activity inhibitors, confirmation, cell-based, luminescence, quadruplicate (AID 588820;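 active = mean inhibition above 46.68%, the untreated control wells mean plus 3 SD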;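 note: 0% = DMSO wells and 100% = gossypol 36 µM treated wells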); details: HEK293 GAL4-SRC1 luciferase reporter, at 3.6 µM, stronger effect = higher value
[4] = VP16 transactivation inhibitors, counter-screen for SRC1 inhibitor project, cell-based, luminescence, high throughput (AID 588824; in the data active = inhibition above about 25%); details: cell-based VP16 transactivation luciferase luminescence; at 3.6 µM; stronger effect = higher value

Measured: inhibition

Sequence of Nuclear receptor coactivator 1 (Homo sapiens) (Q15788 whole entry, looked up, the tested form may be a part): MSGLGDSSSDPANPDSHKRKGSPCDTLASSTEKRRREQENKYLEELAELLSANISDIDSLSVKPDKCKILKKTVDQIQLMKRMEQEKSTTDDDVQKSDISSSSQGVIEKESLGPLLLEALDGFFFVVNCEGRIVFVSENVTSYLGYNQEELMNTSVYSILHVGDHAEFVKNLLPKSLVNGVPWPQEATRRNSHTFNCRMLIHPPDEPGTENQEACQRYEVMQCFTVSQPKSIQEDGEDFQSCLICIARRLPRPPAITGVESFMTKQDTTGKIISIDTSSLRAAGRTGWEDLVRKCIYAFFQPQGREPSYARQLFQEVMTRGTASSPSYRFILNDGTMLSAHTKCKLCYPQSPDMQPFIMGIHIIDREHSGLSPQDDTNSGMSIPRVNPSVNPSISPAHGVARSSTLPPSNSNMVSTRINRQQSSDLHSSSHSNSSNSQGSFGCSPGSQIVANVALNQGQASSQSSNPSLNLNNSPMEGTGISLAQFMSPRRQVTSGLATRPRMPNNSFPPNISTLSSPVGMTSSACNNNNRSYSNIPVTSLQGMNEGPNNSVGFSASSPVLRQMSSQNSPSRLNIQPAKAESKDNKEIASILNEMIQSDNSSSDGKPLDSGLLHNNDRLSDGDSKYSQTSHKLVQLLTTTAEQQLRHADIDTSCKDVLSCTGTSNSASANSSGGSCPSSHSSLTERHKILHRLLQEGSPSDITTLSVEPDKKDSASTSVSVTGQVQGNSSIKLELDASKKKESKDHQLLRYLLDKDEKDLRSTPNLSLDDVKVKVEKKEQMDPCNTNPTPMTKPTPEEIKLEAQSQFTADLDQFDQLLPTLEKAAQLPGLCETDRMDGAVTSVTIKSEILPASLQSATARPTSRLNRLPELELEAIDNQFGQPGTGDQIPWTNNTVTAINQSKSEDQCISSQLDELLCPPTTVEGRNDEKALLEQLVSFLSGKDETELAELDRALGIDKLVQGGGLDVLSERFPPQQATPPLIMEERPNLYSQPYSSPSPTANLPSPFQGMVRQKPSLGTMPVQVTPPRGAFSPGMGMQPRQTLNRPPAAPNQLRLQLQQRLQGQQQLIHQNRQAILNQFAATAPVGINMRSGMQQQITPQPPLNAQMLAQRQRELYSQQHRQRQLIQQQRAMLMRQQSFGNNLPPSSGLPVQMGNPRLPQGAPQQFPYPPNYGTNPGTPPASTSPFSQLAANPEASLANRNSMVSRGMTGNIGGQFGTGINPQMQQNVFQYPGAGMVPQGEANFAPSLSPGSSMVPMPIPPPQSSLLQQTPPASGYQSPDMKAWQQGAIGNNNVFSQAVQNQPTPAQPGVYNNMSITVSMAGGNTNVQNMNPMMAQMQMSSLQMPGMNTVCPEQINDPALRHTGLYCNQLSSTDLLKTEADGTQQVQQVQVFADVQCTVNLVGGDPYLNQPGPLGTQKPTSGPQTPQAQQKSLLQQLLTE
Sequence of Nuclear receptor coactivator 3 (Homo sapiens) (Q9Y6Q9 whole entry, looked up, the tested form may be a part): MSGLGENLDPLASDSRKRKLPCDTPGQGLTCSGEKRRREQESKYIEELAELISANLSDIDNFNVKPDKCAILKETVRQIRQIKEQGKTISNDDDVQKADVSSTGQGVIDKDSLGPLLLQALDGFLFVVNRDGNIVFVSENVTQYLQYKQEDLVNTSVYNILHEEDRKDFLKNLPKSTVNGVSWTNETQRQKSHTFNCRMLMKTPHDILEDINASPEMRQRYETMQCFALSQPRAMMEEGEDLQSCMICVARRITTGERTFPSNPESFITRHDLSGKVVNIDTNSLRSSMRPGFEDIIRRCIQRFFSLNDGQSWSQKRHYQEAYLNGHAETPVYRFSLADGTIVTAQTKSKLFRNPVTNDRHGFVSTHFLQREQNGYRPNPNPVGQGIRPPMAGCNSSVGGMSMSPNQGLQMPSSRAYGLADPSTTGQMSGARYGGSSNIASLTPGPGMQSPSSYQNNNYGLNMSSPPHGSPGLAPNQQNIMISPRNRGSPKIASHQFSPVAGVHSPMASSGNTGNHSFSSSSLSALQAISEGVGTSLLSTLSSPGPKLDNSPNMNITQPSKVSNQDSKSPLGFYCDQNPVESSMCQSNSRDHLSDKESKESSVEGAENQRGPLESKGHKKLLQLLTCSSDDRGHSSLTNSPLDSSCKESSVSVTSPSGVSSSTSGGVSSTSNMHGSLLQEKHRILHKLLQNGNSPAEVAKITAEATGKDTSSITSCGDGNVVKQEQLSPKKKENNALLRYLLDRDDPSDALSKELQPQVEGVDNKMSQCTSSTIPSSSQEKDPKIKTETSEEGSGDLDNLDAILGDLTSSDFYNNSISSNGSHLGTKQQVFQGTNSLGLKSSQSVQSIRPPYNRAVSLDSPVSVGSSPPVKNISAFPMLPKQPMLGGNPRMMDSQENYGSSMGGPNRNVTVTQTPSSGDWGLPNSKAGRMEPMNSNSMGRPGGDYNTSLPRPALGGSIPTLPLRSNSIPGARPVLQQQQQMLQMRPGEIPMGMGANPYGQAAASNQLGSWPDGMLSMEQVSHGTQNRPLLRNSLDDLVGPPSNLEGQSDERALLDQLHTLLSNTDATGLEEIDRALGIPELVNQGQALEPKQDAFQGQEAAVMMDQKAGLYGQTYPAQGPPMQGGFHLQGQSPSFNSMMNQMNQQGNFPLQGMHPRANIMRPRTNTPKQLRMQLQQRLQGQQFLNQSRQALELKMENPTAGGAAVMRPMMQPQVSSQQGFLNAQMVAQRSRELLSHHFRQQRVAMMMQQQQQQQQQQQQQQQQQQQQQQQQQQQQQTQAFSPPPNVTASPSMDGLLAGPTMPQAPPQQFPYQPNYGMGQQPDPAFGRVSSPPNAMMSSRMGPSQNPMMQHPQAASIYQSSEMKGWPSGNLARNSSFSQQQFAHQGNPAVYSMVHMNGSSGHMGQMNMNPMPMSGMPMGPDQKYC

CC(=O)c1c(C)oc2ccc(N(C(C)=O)S(=O)(=O)c3cccc4cccnc34)cc12
inactive: [1] 15.2% | [2] 21.9% | [3] 6.31% | [4] 18.4%

CC1=C(C(=O)OCc2ccc3c(c2)OCO3)C(c2ccccc2)NC(=O)N1 (stereo unspecified)
active: [1] 78.7% | [2] 59.2% | [3] 68.9% | [4] 61.8%

Nc1ccc(-c2cnc(N)c(C(=O)c3cccnc3)n2)cn1
active: [1] 85.8% | [2] 55.7% | [3] 74.3% | [4] 56%

CN1CCN(c2ncnc3scc(-c4ccccc4Cl)c23)CC1
active: [1] 59.6% | [2] 41.5% | [3] 55.4% | [4] 44.3%

CC1Sc2ccc(Cl)cc2-c2nc(N)ncc21 (stereo unspecified)
active: [1] 43.9% | [2] 32.3% | [3] 48.2% | [4] 39.7%

O=C(NCc1ccc(Cl)cc1)c1csc(-c2cccnc2)n1
inactive: [1] 13.6% | [2] 16.3% | [3] 10.2% | [4] 7.38%

COc1cc2oc(=O)cc(-c3ccc(-c4ccc(CO)cc4)cc3)c2c(OC)c1OC
inactive: [2] 28.3% | [3] 32.9%
active: [1] 45.9% | [4] 32.5%

COCC(C)n1c(C)cc(C(=O)COC(=O)c2cc(=O)[nH]c3ccccc23)c1C (stereo unspecified)
inactive: [1] 1.93% | [2] -15.5% | [3] -34.1% | [4] -32.1%

NNC(=O)c1cnn(Cc2ccccc2)c1N
inactive: [1] -5.29% | [2] 2.66% | [3] -14.9% | [4] -5.69%
